This is an account of results in PubChem BioAssay (NCI).

The panel holds about 83,000 compounds, 20% with a hit somewhere; the sample as a whole holds those more often.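 Values shown are percent growth following 48 h exposure of cells in 96-well plates to a single concentration of compound; below 10 was considered active.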 Values without a mark were called inactive. Active and inactive are the calls of the source.

Among the test systems are MOLT-4 leukemia; SR leukemia; RPMI-8226 leukemia; OVCAR-8 ovarian; OVCAR-5 ovarian; OVCAR-4 ovarian; SK-OV-3 ovarian; IGROV1 ovarian; OVCAR-3 ovarian; HS 578T breast; NCI/ADR-RES ovarian; T-47D breast; BT-549 breast; MDA-MB-435 melanoma; SW-620 colon; MCF7 breast; HCT-116 colon; HCC-2998 colon; KM12 colon.
Holding throughout (assay): NCI-60 one-dose screen, 48 h (100 = growth as untreated, 0 = no growth, -100 = all killed)
Conditions in all cases: 10 µM unless noted

In the case of `CC[C@H](C)[C@H](NC(=O)[C@H]1CCCCN1C)C(=O)N(C)[C@H](C(=O)NC12CC(C(=O)N[C@@H](Cc3ccccc3)C[C@H](C)C(=O)OC)(C1)C2)C(C)C`, the growth in the assay on MOLT-4 leukemia is 104%; in the assay on SR leukemia, 114%; in the assay with RPMI-8226 leukemia it was 108%; in the assay with OVCAR-8 ovarian, 96.8%; with OVCAR-5 ovarian, 98.4%; with OVCAR-4 ovarian, 90.8%. Further, the growth is 104% in the assay on SK-OV-3 ovarian; 105% with IGROV1 ovarian; 101% in the assay with OVCAR-3 ovarian; 118% in the assay on HS 578T breast; 103% with NCI/ADR-RES ovarian; 85.7% in the assay with T-47D breast. The growth with BT-549 breast is 101%; in the assay with MDA-MB-435 melanoma, 108%; in the assay on SW-620 colon, 107%; in the assay with MCF7 breast, 96.4%; with HCT-116 colon it was 99.5%; with HCC-2998 colon it was 109%. The growth in the assay on KM12 colon is 104%.
`O=[N+]([O-])c1ccc2scc3c4ccccc4nc-3c2c1`: the growth in the assay on MOLT-4 leukemia was -11.7% (active); in the assay on SR leukemia, 15.9%; in the assay with RPMI-8226 leukemia it was -29.5% (active); with OVCAR-8 ovarian, -62.3% (active); with OVCAR-5 ovarian it was -77.1% (active); in the assay on OVCAR-4 ovarian it was -88.5% (active). The growth with SK-OV-3 ovarian was 45.8%; with IGROV1 ovarian, -59% (active); in the assay on OVCAR-3 ovarian, -99% (active); in the assay with HS 578T breast, -2.07% (active); with NCI/ADR-RES ovarian, 10.7%; in the assay with T-47D breast, -24.3% (active). Besides, the growth with BT-549 breast was 22.7%; with MDA-MB-435 melanoma, -2.05% (active); in the assay with SW-620 colon, -76.4% (active); in the assay on MCF7 breast, -64.6% (active); in the assay on HCT-116 colon, -98.7% (active); in the assay with HCC-2998 colon, 95.7%. In addition, the growth in the assay on KM12 colon was 1.98% (active).
Turning to `O=C1CCCCC1CN1CCCCC1` (configuration not stated), the growth was 116% in the assay on MOLT-4 leukemia; 123% with SR leukemia; 108% in the assay on RPMI-8226 leukemia; 110% in the assay on OVCAR-8 ovarian; 97.1% in the assay on OVCAR-5 ovarian; 119% with OVCAR-4 ovarian. Besides, the growth in the assay on SK-OV-3 ovarian was 97.9%; in the assay with IGROV1 ovarian, 93.9%; in the assay on OVCAR-3 ovarian it was 100%; in the assay on HS 578T breast, 107%; in the assay on NCI/ADR-RES ovarian, 101%; in the assay with T-47D breast, 83.2%. The growth was 117% with BT-549 breast; 109% in the assay with MDA-MB-435 melanoma; 101% in the assay on SW-620 colon; 90.9% with MCF7 breast; 101% with HCT-116 colon; 97.8% with HCC-2998 colon. In the assay with KM12 colon, the growth was 98.1%.
Regarding `COc1ccc(N(CC(=O)NCCC[Te]c2ccccc2)C(=O)c2ccccc2)cc1`, the growth in the assay with MOLT-4 leukemia was 17.9%; with SR leukemia it was 10.3%; with RPMI-8226 leukemia, 22.5%; in the assay on OVCAR-8 ovarian, 14.2%; in the assay with OVCAR-5 ovarian, 33.4%; in the assay with OVCAR-4 ovarian, 99%. Also, the growth is 1.16% (active) in the assay with SK-OV-3 ovarian; 15.4% with IGROV1 ovarian; 95.9% with OVCAR-3 ovarian; 32.4% with HS 578T breast; 11.5% in the assay with NCI/ADR-RES ovarian; 135% with T-47D breast. Also, the growth with BT-549 breast was -36.2% (active); in the assay with MDA-MB-435 melanoma, 101%; with SW-620 colon, 82%; in the assay with MCF7 breast, 13.2%; in the assay with HCT-116 colon, 9.88% (active); with HCC-2998 colon it was 57.6%. Further, the growth in the assay with KM12 colon was 26.3%.
As for `C[C@]12CCc3sc(Nc4ccc(OC(F)(F)F)cc4)nc3C1=CC[C@@H]1[C@@H]2CC[C@]2(C)C(=O)CC[C@@H]12`, the growth with MOLT-4 leukemia is 4.15% (active); in the assay on SR leukemia, 16.9%; in the assay on RPMI-8226 leukemia, 2.88% (active); with OVCAR-8 ovarian, 66.5%; in the assay on OVCAR-5 ovarian, 91.9%; in the assay with OVCAR-4 ovarian, 64%. Also, the growth in the assay with SK-OV-3 ovarian was 69.9%; in the assay with IGROV1 ovarian, 93.6%; with OVCAR-3 ovarian, 37.4%; with HS 578T breast, 38.5%; in the assay on T-47D breast, 41.8%; with BT-549 breast, 53.5%. The growth in the assay on MDA-MB-435 melanoma was 77.6%; in the assay on SW-620 colon, 43.3%; with MCF7 breast, 17.1%; in the assay on HCT-116 colon it was 7.77% (active); with HCC-2998 colon, 96.5%; with KM12 colon, 53.5%.
For the compound `N#CC(N)c1ccccc1` (configuration not stated), the growth in the assay on MOLT-4 leukemia is 108%; in the assay with SR leukemia, 101%; with RPMI-8226 leukemia, 99%; in the assay with OVCAR-8 ovarian it was 106%; in the assay on OVCAR-5 ovarian, 101%; in the assay on OVCAR-4 ovarian it was 110%. Moreover, the growth was 115% with SK-OV-3 ovarian; 115% with IGROV1 ovarian; 106% in the assay on OVCAR-3 ovarian; 98.5% in the assay on HS 578T breast; 114% in the assay with T-47D breast; 96.3% in the assay on BT-549 breast. Besides, the growth with MDA-MB-435 melanoma was 98.3%; with SW-620 colon it was 103%; with MCF7 breast, 111%; with HCT-116 colon, 96.4%; in the assay with KM12 colon, 103%.
Consider `O=S(OO)c1cc(Cl)c(O)c(Cl)c1` (configuration not stated), for which the growth with MOLT-4 leukemia was 103%; with SR leukemia, 95.1%; in the assay with RPMI-8226 leukemia it was 99.9%; in the assay on OVCAR-8 ovarian, 101%; in the assay on OVCAR-5 ovarian, 107%; with OVCAR-4 ovarian, 89.9%. In addition, the growth with SK-OV-3 ovarian is 103%; in the assay on IGROV1 ovarian, 104%; in the assay with OVCAR-3 ovarian, 114%; in the assay with HS 578T breast it was 104%; in the assay on T-47D breast, 87.6%; in the assay on BT-549 breast, 89.1%. Further, the growth is 97.1% in the assay on MDA-MB-435 melanoma; 98.3% in the assay with SW-620 colon; 78.6% in the assay with MCF7 breast; 105% with HCT-116 colon; 95.5% in the assay on HCC-2998 colon; 108% in the assay on KM12 colon.
As for `CCOP(=O)(NC)OCC`, the growth was 127% with MOLT-4 leukemia; 71.3% in the assay on SR leukemia; 92.8% in the assay with RPMI-8226 leukemia; 115% in the assay on OVCAR-8 ovarian; 91.5% with OVCAR-5 ovarian; 105% with OVCAR-4 ovarian. In addition, the growth in the assay with SK-OV-3 ovarian was 104%; in the assay on IGROV1 ovarian, 105%; in the assay on OVCAR-3 ovarian, 99.5%; with HS 578T breast, 98.4%; in the assay on T-47D breast it was 102%; in the assay on BT-549 breast, 112%. The growth with MDA-MB-435 melanoma was 132%; with SW-620 colon it was 108%; with MCF7 breast it was 101%; with HCT-116 colon, 92.1%; in the assay on HCC-2998 colon, 112%; in the assay with KM12 colon it was 106%.
